Structures are written as SMILES. Inconclusive results are not listed. A call without a number means that no potency is given here. Active and inactive are the calls of the source. Calls follow the shape of the dose curve; as a rule, active = well fitted inhibition curve with a large enough effect; inconclusive = small, poorly fitted or top-dose-only effect; inactive = no such curve, though single readings can be large or run the other way.
Also: nearly all actives have a fitted effect of over 70% in size.
Potency is read from the fitted curve at half-maximal effect.

For one assay, the target named is N-terminal Xaa-Pro-Lys N-methyltransferase 1 (Homo sapiens) (UniProt Q9BV86). The assay can be described thus: qHTS Assay for Inhibitors of N-terminal methyltransferase 1 (NTMT1): LOPAC validation of the NTMT1 SAHH-coupled ThioGlo3 Assay (AID 1347143).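 Also: SAH from peptide methylation measured as thiol fluorescence via SAHH coupling and ThioGlo3.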 To be noted: recombinant NTMT1, SAHH-coupled ThioGlo3 fluorescence; series mostly up to 114 µM. The method, boiled down: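 Inhibition of NTMT1 methylation of peptide SPKRIA is followed by converting SAH with SAHH and labelling the released thiol with ThioGlo3. Plates are read at 340/450nm before and 30 min after reagent addition, both at room temperature.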
N-terminal Xaa-Pro-Lys N-methyltransferase 1 (Homo sapiens), sequence (Q9BV86 whole entry, looked up): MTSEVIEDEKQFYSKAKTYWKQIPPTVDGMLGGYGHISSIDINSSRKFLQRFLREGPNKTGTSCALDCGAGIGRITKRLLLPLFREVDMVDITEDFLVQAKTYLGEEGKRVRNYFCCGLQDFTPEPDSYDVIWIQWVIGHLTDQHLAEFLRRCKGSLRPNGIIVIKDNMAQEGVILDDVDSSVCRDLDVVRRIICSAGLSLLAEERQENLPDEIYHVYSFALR
A general note: In qHTS, concentration-response curves come from the screen itself.
`NCCc1c[nH]c2ccc(C(N)=O)cc12`: the Potency entry is “inactive”.

Turning to `O=[N+]([O-])/C=C/c1ccc2c(c1)OCO2`, the Potency is 39.8 µM (active). Same read-out and setting: the result for `CCN1C[C@@]2(COC)C3[C@@H](OC)C4[C@H]1C3([C@@H]1C[C@@]3(O)[C@H](OC(=O)c5ccccc5)[C@@H]1[C@]4(OC(C)=O)[C@@H](O)[C@@H]3OC)[C@H](OC)C[C@H]2O` reads “inactive”; that for `CCN(CC)c1ncnc2c1ncn2[C@@H]1O[C@H](COP(=O)(O)OP(=O)(O)C(Br)(Br)P(=O)(O)O)[C@@H](O)[C@H]1O`, “inactive”; that for `COc1ccc2c(c1O)-c1cccc3c1[C@@H](C2)N(C)CC3`, 56.2 µM (active). On the same count and under the same terms, the result for `Cc1cc([C@@H]2CCCN2C)on1` reads “inactive”; that for `NCCCP(=O)(O)O`, “inactive”. As for `C[C@H](Cc1ccc2c(c1)OC(C(=O)O)(C(=O)O)O2)NC[C@H](O)c1cccc(Cl)c1`, the Potency entry is “inactive”. As to `C[N+]1(C)C2CCC1CC(OC(=O)c1c[nH]c3ccccc13)C2` (centres undefined), the Potency was 31.6 µM (active). Take `O=c1ccc2[nH]cc(C3=CCNCC3)c2[nH]1`: the Potency is 56.2 µM (active). In the case of `CCS(=O)(=O)Nc1cccc(C(=C2CCCCC2)c2cnc[nH]2)c1`, the Potency entry was “inactive”. The same measure, in the same setting: in the case of `NC(=O)CI` it was 20 µM (active); in that of `CC(N)[C@H](O)c1ccc(O)c(O)c1` (some centres undefined), 50.1 µM (active); in that of `COc1ccc(OC)c(C(O)C(C)N)c1` (centres undefined), “inactive”. In the case of `NNC(=O)c1ccc(O)cc1`, the Potency entry was “inactive”.

For the compound `COc1ccc(CNC(=O)/C=C/c2ccc3[nH]cc(CCN(C)C)c3c2)cc1`, the Potency result is “inactive”. Still for that read-out and setting: in the case of `N[C@@H](Cn1oc(=O)[nH]c1=O)C(=O)O` it was “inactive”; in that of `c1ccc2c(c1)[I+]c1ccccc1-2`, 50.1 µM (active); in that of `CCn1cnc2c(Nc3cccc(Cl)c3)nc(N[C@@H]3CCCC[C@@H]3N)nc21`, 8.91 µM (active). The same measure, in the same setting: in the case of `C[N+]1(C)CCOC(O)(c2ccc(-c3ccc(C4(O)C[N+](C)(C)CCO4)cc3)cc2)C1` (centres undefined) it was “inactive”; in that of `CCCN(CCC)C1Cc2cc(OC)c(OC)cc2C1`, “inactive”; in that of `OCc1cnc[nH]1`, “inactive”. For `C[C@H]1C2Cc3ccc(O)cc3[C@@]1(C)CCN2CC1CC1`, the Potency entry was “inactive”.

`OC1CCCCC1N1CCC(c2ccccc2)CC1` (centres undefined): the Potency result is “inactive”. With `O=C1/C(=C/c2ccccc2)C[C@@]2(O)[C@H]3Cc4ccc(O)c5c4[C@@]2(CCN3CC2CC2)[C@H]1O5`, the Potency is 50.1 µM (active). Same read-out and setting: the result for `NC(N)=Nc1ccc2[nH]c3c(c2c1)C[C@@]1(O)[C@H]2Cc4ccc(O)c5c4[C@@]1(CCN2CC1CC1)[C@H]3O5` reads 22.4 µM (active).

For `C[N+](C)(C)CCOC(=O)CBr`, the Potency entry was “inactive”. On to `C[C@H](N)Cc1cccc(C(F)(F)F)c1`, for which the Potency result was “inactive”. On the same count and under the same terms, the result for `C#CCN[C@H](C)Cc1ccccc1` reads “inactive”.

In the next assay the target is Furin (Homo sapiens) (UniProt P09958). As to the kind of experiment: Furin counterscreen qHTS for Zika virus inhibitors (AID 1347149). The settings on record: furin enzymatic counterscreen, fluorogenic substrate; series mostly up to 57.5 µM. The method, boiled down: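 Fluorogenic cleavage of BOC-RVRR-AMC (2 microM final, Km ~15 µM) was monitored (ex 340, em 450 nm) at 37C after 15 min RT preincubation of 5 nM furin with compounds in HEPES pH 7.0 buffer with CaCl2 and Triton X-100. Percent inhibition was fitted to a 4-parameter Hill curve.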
Furin (Homo sapiens), sequence (P09958 whole entry, looked up): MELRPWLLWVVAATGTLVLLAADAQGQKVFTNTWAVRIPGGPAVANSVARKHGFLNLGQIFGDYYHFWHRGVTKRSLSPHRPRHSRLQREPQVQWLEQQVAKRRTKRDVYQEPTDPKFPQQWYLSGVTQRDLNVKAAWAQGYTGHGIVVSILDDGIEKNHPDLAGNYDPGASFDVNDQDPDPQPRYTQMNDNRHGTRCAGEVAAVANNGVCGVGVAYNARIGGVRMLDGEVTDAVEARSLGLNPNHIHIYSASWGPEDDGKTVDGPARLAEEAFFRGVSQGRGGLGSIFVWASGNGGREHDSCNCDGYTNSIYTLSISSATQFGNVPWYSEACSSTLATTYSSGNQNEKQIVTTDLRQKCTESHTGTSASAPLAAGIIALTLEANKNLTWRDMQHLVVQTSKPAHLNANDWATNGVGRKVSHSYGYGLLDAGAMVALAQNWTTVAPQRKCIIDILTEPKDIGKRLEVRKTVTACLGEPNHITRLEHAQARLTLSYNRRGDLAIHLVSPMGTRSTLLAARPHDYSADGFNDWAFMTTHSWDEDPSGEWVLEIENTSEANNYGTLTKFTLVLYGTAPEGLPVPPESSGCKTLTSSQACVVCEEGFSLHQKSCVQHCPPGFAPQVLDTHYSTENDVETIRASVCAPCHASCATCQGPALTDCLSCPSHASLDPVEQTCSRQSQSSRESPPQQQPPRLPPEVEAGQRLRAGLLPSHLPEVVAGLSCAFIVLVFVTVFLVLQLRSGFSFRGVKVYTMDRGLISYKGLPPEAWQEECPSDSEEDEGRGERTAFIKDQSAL
For orientation: The purpose of a counterscreen is to sort out artefacts and off-target activity.
With `C[C@@H]1[C@@H]2Cc3ccc(O)cc3[C@@]1(C)CCN2CC1CC1`, the Potency result was “inactive”. Take `Oc1cc(Cl)c(Cl)cc1Cl`: the Potency result is “inactive”. Turning to `O=c1ccc2[nH]cc(C3=CCNCC3)c2[nH]1`, the Potency is 24.1 µM (active). The same measure, in the same setting: in the case of `C[C@@]1(C(=O)O)CC[C@]2(C)CC[C@]3(C)C4=CC(=O)c5cc(O)c(O)cc5[C@]4(C)CC[C@@]3(C)[C@@H]2C1` it was “inactive”; in that of `CC[C@H](C)[C@H]1O[C@]2(C=C[C@@H]1C)C[C@@H]1C[C@@H](C/C=C(\C)[C@@H](O[C@H]3C[C@H](OC)[C@@H](O[C@H]4C[C@H](OC)[C@@H](O)[C@H](C)O4)[C@H](C)O3)[C@@H](C)/C=C/C=C3\CO[C@@H]4[C@H](O)C(C)=C[C@@H](C(=O)O1)[C@]34O)O2`, “inactive”.

The record behind these values is PubChem BioAssay (NCATS).
